Measured values published in PubChem BioAssay AID1159580 (chemical genetic matrix, 2015).
In all, about 5,500 compounds went through this assay and about 2,000 (36%) were called active. Not shown: some 18% with an inconclusive outcome. Rule as the data show it: active = normalized growth mostly below about 0.91 (no sharp cut-off); inconclusive = no clear call, values can overlap the other calls; inactive = mostly above about 0.92. The list shows a part of the results.

Test: chemical genetic growth profiling, strain panel (AID 1159580);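 also: tested at 20 µM; growth read once vehicle control cultures reached saturation at 30 °C; 1 = growth at the plate median or of vehicle wells; lower values mean less growth of the strain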
Settings: growth OD
[1] = S. cerevisiae deletion strains, locus YBR021W, strain FUR4, active compounds read low
[2] = S. cerevisiae deletion strains, locus YBR229C, strain ROT2, active compounds read low
[3] = S. cerevisiae deletion strains, locus YCL029C, strain bik1, active compounds read low
[4] = S. cerevisiae deletion strains, locus YDL035C, strain GPR1, active compounds read low
[5] = S. cerevisiae deletion strains, locus YDL074C, strain BRE1, active compounds read low
[6] = S. cerevisiae deletion strains, locus YDL101C, strain DUN1, active compounds read low
[7] = S. cerevisiae deletion strains, locus YDL134C, strain PPH21, active compounds read low
[8] = S. cerevisiae deletion strains, locus YDL185W, strain tfp1, active compounds read low
[9] = S. cerevisiae deletion strains, locus YDL192W, strain arf1, active compounds read low
[10] = S. cerevisiae deletion strains, locus YDR101C, strain arx1, active compounds read low
[11] = S. cerevisiae deletion strains, locus YDR162C, strain NBP2, active compounds read low
[12] = S. cerevisiae deletion strains, locus YDR318W, strain mcm21, active compounds read low
[13] = S. cerevisiae deletion strains, locus YDR388W, active compounds read low
[14] = S. cerevisiae deletion strains, locus YDR502C, strain sam2, active compounds read low
[15] = S. cerevisiae deletion strains, locus YEL061C, strain CIN8, active compounds read low
[16] = S. cerevisiae deletion strains, locus YER110C, active compounds read low
[17] = S. cerevisiae deletion strains, locus YER155C, strain BEM2, active compounds read low
[18] = S. cerevisiae deletion strains, locus YER167W, strain BCK2, active compounds read low
[19] = S. cerevisiae deletion strains, locus YGL078C, strain dbp3, active compounds read low
[20] = S. cerevisiae deletion strains, locus YGL086W, strain mad1, active compounds read low
[21] = S. cerevisiae deletion strains, locus YGL248W, strain PDE1, active compounds read low
[22] = S. cerevisiae deletion strains, locus YGR078C, strain PAC10, active compounds read low
[23] = S. cerevisiae deletion strains, locus YGR135W, strain pre9, active compounds read low
[24] = S. cerevisiae deletion strains, locus YGR229C, strain SMI1, active compounds read low
[25] = S. cerevisiae deletion strains, locus YGR252W, strain gcn5, active compounds read low
[26] = S. cerevisiae deletion strains, locus YHR030C, strain SLT2, active compounds read low
[27] = S. cerevisiae deletion strains, locus YHR079C, strain IRE1 (second series), active compounds read low
[28] = S. cerevisiae deletion strains, locus YHR094C, strain hxt1, active compounds read low
[29] = S. cerevisiae deletion strains, locus YHR200W, strain rpn10, active compounds read low
[30] = S. cerevisiae deletion strains, locus YIL066C, strain RNR3, active compounds read low
[31] = S. cerevisiae deletion strains, locus YIL073C, strain SPO22, active compounds read low
[32] = S. cerevisiae deletion strains, locus YIL125W, strain kgd1, active compounds read low
[33] = S. cerevisiae deletion strains, locus YIR030C, strain dcg1, active compounds read low
[34] = S. cerevisiae deletion strains, locus YJL095W, strain BCK1, active compounds read low
[35] = S. cerevisiae deletion strains, locus YJL134W, strain LCB3, active compounds read low
[36] = S. cerevisiae deletion strains, locus YJL168C, strain set2, active compounds read low
[37] = S. cerevisiae deletion strains, locus YJL187C, strain SWE1 (second series), active compounds read low
[38] = S. cerevisiae deletion strains, locus YJR043C, strain POL32, active compounds read low
[39] = S. cerevisiae deletion strains, locus YKL009W, strain mrt4, active compounds read low
[40] = S. cerevisiae deletion strains, locus YKL068W, active compounds read low
[41] = S. cerevisiae deletion strains, locus YKL085W, strain MDH1 (second series), active compounds read low
[42] = S. cerevisiae deletion strains, locus YKL085W, strain MDH1, active compounds read low
[43] = S. cerevisiae deletion strains, locus YKL190W, strain CNB1, active compounds read low
[44] = S. cerevisiae deletion strains, locus YKR001C, strain vps1, active compounds read low
[45] = S. cerevisiae deletion strains, locus YLR039C, strain RIC1, active compounds read low
[46] = S. cerevisiae deletion strains, locus YLR058C, strain SHM2, active compounds read low
[47] = S. cerevisiae deletion strains, locus YLR102C, strain apc9, active compounds read low
[48] = S. cerevisiae deletion strains, locus YLR262C, strain YPT6, active compounds read low
[49] = S. cerevisiae deletion strains, locus YLR268W, strain sec22, active compounds read low
[50] = S. cerevisiae deletion strains, locus YLR330W, strain CHS5, active compounds read low
[51] = S. cerevisiae deletion strains, locus YLR342W, strain FKS1 (second series), active compounds read low
[52] = S. cerevisiae deletion strains, locus YLR371W, strain rom2, active compounds read low
[53] = S. cerevisiae deletion strains, locus YLR418C, strain cdc73, active compounds read low
[54] = S. cerevisiae deletion strains, locus YML016C, strain PPZ1, active compounds read low
[55] = S. cerevisiae deletion strains, locus YML032C, strain rad52, active compounds read low
[56] = S. cerevisiae deletion strains, locus YML124C, strain tub3, active compounds read low
[57] = S. cerevisiae deletion strains, locus YMR078C, strain ctf18, active compounds read low
[58] = S. cerevisiae deletion strains, locus YMR223W, strain ubp8, active compounds read low
[59] = S. cerevisiae deletion strains, locus YMR307W, strain GAS1, active compounds read low
[60] = S. cerevisiae deletion strains, locus YNL067W, strain RPL9B, active compounds read low
[61] = S. cerevisiae deletion strains, locus YNL233W, strain BNI4, active compounds read low
[62] = S. cerevisiae deletion strains, locus YNL250W, strain rad50, active compounds read low
[63] = S. cerevisiae deletion strains, locus YNL271C, strain bni1, active compounds read low
[64] = S. cerevisiae deletion strains, locus YNL298W, strain CLA4, active compounds read low
[65] = S. cerevisiae deletion strains, locus YNL307C, strain MCK1, active compounds read low
[66] = S. cerevisiae deletion strains, locus YNL322C, strain KRE1, active compounds read low
[67] = S. cerevisiae deletion strains, locus YNR052C, strain pop2, active compounds read low
[68] = S. cerevisiae deletion strains, locus YOL006C, strain TOP1, active compounds read low
[69] = S. cerevisiae deletion strains, locus YOL012C, strain htz1
[70] = S. cerevisiae deletion strains, locus YOL147C, strain pex11, active compounds read low
[71] = S. cerevisiae deletion strains, locus YOR061W, strain CKA2, active compounds read low
[72] = S. cerevisiae deletion strains, locus YOR069W, strain VPS5, active compounds read low
[73] = S. cerevisiae deletion strains, locus YOR136W, strain idh2, active compounds read low
[74] = S. cerevisiae deletion strains, locus YOR144C, strain elg1, active compounds read low
[75] = S. cerevisiae deletion strains, locus YOR184W, strain ser1, active compounds read low
[76] = S. cerevisiae deletion strains, locus YOR316C, strain cot1, active compounds read low
[77] = S. cerevisiae deletion strains, locus YPL055C, strain LGE1, active compounds read low
[78] = S. cerevisiae deletion strains, locus YPL241C, strain CIN2, active compounds read low
[79] = S. cerevisiae deletion strains, locus YPR119W, strain clb2, active compounds read low
[80] = S. cerevisiae deletion strains, locus YPR141C, strain kar3, active compounds read low
[81] = S. cerevisiae deletion strains, locus YPR163C, strain tif3, active compounds read low
[82] = S. cerevisiae deletion strains, locus YPR167C, strain met16, active compounds read low
[83] = S. cerevisiae deletion strains, strain wtn01, active compounds read low
[84] = S. cerevisiae strains, strain wild type, active compounds read low

Measured: normalized growth

CC(C)N(C(=O)SCC(Cl)=C(Cl)Cl)C(C)C
inactive: S. cerevisiae deletion strains, locus YAL013W, strain DEP1, active compounds read low 1.01 | [1] 1.01 | [2] 1.01 | [3] 1.01 | [4] 1.01 | [5] 1.04 | [6] 1.02 | [7] 1.02 | [8] 0.999 | [9] 0.998 | [10] 0.998 | S. cerevisiae deletion strains, locus YDR150W, strain NUM1, active compounds read low 1.02 | [11] 1.02 | [12] 1 | [13] 1 | [14] 1 | [15] 1.01 | [16] 0.998 | [17] 1.02 | [18] 1.03 | [19] 0.996 | [20] 1.01 | [21] 1.02 | [22] 1.02 | [23] 0.995 | [24] 1.04 | [25] 0.945 | [26] 1.02 | [27] 1 | [28] 1.01 | [29] 1 | [30] 1.02 | [31] 1.04 | [32] 1 | [33] 1 | [34] 1.03 | [35] 1.02 | [36] 1 | [37] 1.01 | [38] 1.01 | S. cerevisiae deletion strains, locus YJR075W, strain HOC1, active compounds read low 1.03 | [39] 1.01 | [40] 1.01 | [41] 1.01 | [42] 1.01 | [43] 1.04 | [44] 0.987 | [45] 0.9 | [46] 1.01 | [47] 1.01 | [48] 0.977 | [49] 0.981 | [50] 1.01 | [51] 1.02 | [52] 1 | [53] 0.996 | [54] 1.02 | [55] 1 | [56] 1 | [57] 1.01 | [58] 0.998 | S. cerevisiae deletion strains, locus YMR263W, strain SAP30, active compounds read low 1.03 | [59] 1.01 | [60] 1.02 | S. cerevisiae deletion strains, locus YNL128W, strain TEP1, active compounds read low 1.02 | S. cerevisiae deletion strains, locus YNL153C, strain GIM3, active compounds read low 1.01 | [61] 1.02 | [62] 0.999 | [63] 1 | [64] 0.986 | [65] 0.979 | [66] 1.01 | [67] 1 | [68] 1.08 | [69] 0.763 | [70] 1 | [71] 1.02 | [72] 1.02 | [73] 0.996 | [74] 1.01 | [75] 0.99 | [76] 1.01 | [77] 1.04 | [78] 1.02 | [79] 1 | [80] 1 | [81] 0.998 | [82] 1.01 | [83] 0.998 | [84] 1.01

COc1cc2c(c(OC)c1OC)-c1ccc(O)c(=O)cc1[C@@H](NC(C)=O)CC2
inactive: [1] 0.865 | [2] 0.962 | [3] 0.982 | [9] 0.978 | [12] 0.94 | [13] 1 | [14] 0.93 | [16] 1.03 | [17] 0.98 | [19] 0.957 | [23] 0.945 | [25] 0.879 | [28] 0.988 | [29] 0.977 | [33] 0.988 | [36] 1 | [39] 0.984 | [40] 0.968 | [47] 1.02 | [48] 0.72 | [51] 0.801 | [52] 0.933 | [53] 0.841 | [55] 1 | [56] 1 | [57] 1.01 | [58] 0.938 | [62] 0.968 | [65] 1.01 | [67] 0.961 | [69] 0.984 | [70] 1.01 | [73] 0.988 | [74] 0.97 | [75] 1 | [76] 1.02 | [79] 1.03 | [80] 0.997 | [81] 1.01 | [82] 0.929
active: [4] 0.543 | [5] 0.515 | [6] 0.715 | [7] 0.87 | [8] 0.323 | [10] 0.904 | [11] 0.382 | [15] 0.819 | [18] 0.798 | [20] 0.882 | [21] 0.744 | [22] 0.729 | [24] 0.247 | [26] 0.879 | [27] 0.851 | S. cerevisiae deletion strains, locus YHR129C, strain ARP1, active compounds read low 0.764 | [30] 0.543 | [31] 0.355 | [32] 0.881 | [34] 0.722 | [35] 0.913 | [37] 0.59 | [38] 0.55 | [41] 0.91 | [42] 0.91 | [43] 0.593 | [44] 0.889 | [45] 0.454 | [46] 0.691 | [49] 0.852 | [50] 0.886 | [54] 0.829 | [59] 0.577 | [60] 0.732 | [61] 0.81 | [63] 0.843 | [64] 0.891 | [66] 0.639 | [68] 0.198 | [71] 0.753 | [72] 0.896 | [77] 0.436 | [78] 0.9 | [83] 0.881 | [84] 0.285
